# Key:
# Test in all cases: DAPPL (digital affinity profiling via proximity ligation, sequencing); 10 mM Tris-HCl pH 7.5, 50 mM NaCl, 1 mM DTT, 4% glycerol, room temperature, 30 min; GST-TFs on glutathione beads, 16-mer random dsDNA library, 0.1% formaldehyde crosslink after washing; high values mean tight binding
# FLI1 = target: T1, FLI1 (Homo sapiens, UniProt Q01543 1-452); conditions: protein: recombinant; tags: N-terminal GST; dsDNA, one strand shown
# T1 sequence: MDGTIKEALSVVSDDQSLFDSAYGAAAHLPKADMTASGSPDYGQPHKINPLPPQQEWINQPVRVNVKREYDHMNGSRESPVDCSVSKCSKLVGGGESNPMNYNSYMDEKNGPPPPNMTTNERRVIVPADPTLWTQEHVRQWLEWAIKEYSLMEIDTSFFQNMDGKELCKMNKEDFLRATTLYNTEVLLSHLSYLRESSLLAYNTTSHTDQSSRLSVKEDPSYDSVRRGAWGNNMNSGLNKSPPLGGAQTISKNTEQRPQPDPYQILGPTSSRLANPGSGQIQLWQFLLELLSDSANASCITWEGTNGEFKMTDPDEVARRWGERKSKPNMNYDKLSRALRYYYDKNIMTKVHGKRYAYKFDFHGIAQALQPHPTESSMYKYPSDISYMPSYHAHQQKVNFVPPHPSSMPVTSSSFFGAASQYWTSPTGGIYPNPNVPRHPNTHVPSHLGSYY
# Procedure, shortened: (§1)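 Human transcription factors were made in yeast as GST fusions, captured on glutathione beads and barcoded with DNA. With a tag-only sample included, the pool was incubated with 200 nmole of a random double-stranded 16-mer DNA library in Tris/NaCl/DTT/glycerol buffer at room temperature for 30 min, then crosslinked with 0.1% formaldehyde after washing, ligated by proximity, amplified and sequenced. For binding signal, each hexamer's read frequency for a factor is divided by its frequency for the tag-only sample.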
# ELK1 = target: T2, ELK1 (Homo sapiens, UniProt P19419 1-428); conditions: protein: recombinant; tags: N-terminal GST; dsDNA, one strand shown
# T2 sequence: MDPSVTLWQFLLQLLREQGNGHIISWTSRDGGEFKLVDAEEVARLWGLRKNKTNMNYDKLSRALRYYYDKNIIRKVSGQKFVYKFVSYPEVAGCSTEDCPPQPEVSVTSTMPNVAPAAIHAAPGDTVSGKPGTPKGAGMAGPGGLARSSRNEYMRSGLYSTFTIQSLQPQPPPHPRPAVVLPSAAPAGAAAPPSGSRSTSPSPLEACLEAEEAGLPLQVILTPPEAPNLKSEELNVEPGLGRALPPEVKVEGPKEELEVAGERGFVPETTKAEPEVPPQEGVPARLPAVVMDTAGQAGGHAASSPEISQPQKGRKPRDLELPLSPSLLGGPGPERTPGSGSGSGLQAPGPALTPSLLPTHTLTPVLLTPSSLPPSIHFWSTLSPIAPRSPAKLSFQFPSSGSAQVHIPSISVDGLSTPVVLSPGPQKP
# Procedure, shortened: as §1
# GABPA = target: T3, GABPA (Homo sapiens, UniProt Q06546 1-454); conditions: protein: recombinant; tags: N-terminal GST; dsDNA, one strand shown
# T3 sequence: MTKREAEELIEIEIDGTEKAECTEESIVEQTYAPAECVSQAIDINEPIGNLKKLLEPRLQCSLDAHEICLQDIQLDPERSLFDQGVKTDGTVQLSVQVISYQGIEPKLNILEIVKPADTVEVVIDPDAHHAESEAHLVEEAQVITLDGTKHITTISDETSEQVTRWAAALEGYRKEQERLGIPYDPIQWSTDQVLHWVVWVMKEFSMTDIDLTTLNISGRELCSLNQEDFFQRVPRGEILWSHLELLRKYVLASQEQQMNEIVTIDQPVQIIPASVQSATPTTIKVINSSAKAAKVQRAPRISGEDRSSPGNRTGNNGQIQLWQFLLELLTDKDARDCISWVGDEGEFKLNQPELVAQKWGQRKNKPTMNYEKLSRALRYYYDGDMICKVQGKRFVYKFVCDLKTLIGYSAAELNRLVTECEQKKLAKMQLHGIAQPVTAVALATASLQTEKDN
# Procedure, shortened: as §1
# ERG = target: T4, ERG (Homo sapiens, UniProt P11308 1-479); conditions: protein: recombinant; tags: N-terminal GST; dsDNA, one strand shown
# T4 sequence: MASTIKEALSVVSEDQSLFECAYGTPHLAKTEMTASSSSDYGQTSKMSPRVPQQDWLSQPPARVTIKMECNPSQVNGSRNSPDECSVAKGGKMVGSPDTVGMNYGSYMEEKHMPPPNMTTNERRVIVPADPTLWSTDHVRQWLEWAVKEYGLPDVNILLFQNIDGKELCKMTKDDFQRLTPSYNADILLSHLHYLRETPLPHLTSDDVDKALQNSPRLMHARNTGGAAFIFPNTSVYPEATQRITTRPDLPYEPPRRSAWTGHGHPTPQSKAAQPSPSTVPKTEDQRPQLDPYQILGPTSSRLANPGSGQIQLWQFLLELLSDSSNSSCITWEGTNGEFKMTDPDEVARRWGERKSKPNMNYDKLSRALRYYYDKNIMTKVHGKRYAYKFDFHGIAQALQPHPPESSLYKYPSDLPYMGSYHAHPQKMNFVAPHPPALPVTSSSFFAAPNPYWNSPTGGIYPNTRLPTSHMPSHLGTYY
# Procedure, shortened: as §1
# ELF1 = ELF1 (Homo sapiens, UniProt P32519 1-619); conditions: protein: recombinant; tags: N-terminal GST; dsDNA, one strand shown
# Procedure, shortened: as §1
# EHF = target: T5, EHF (Homo sapiens, UniProt Q9NZC4 1-300); conditions: protein: recombinant; tags: N-terminal GST; dsDNA, one strand shown
# T5 sequence: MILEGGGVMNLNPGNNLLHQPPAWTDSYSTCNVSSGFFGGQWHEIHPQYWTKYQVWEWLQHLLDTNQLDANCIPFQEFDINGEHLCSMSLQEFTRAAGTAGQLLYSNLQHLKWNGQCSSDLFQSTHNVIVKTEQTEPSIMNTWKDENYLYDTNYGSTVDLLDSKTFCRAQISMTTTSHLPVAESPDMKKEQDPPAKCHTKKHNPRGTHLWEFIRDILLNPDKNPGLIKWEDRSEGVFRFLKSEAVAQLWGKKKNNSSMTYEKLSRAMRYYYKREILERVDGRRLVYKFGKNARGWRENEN
# Procedure, shortened: as §1
# SPI1 = SPI1 (Homo sapiens, UniProt P17947 1-270); conditions: protein: recombinant; tags: N-terminal GST; dsDNA, one strand shown
# Procedure, shortened: as §1
# SPIB = SPIB (Homo sapiens, UniProt Q01892 1-262); conditions: protein: recombinant; tags: N-terminal GST; dsDNA, one strand shown
# Procedure, shortened: as §1
# ELK3 = target: T6, ELK3 (Homo sapiens, UniProt P41970 1-407); conditions: protein: recombinant; tags: N-terminal GST; dsDNA, one strand shown
# T6 sequence: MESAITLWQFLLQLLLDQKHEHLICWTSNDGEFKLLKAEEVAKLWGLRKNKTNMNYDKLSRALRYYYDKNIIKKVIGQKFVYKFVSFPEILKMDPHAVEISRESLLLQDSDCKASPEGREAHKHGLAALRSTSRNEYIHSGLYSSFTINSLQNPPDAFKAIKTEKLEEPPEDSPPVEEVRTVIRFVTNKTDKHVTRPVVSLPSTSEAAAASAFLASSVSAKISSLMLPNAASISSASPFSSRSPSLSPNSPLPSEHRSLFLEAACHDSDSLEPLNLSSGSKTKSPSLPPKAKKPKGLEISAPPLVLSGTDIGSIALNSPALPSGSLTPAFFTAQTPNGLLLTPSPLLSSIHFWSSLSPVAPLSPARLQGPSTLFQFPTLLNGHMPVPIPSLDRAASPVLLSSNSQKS
# Procedure, shortened: as §1
# FEV = target: T7, FEV (Homo sapiens, UniProt Q99581 1-238); conditions: protein: recombinant; tags: N-terminal GST; dsDNA, one strand shown
# T7 sequence: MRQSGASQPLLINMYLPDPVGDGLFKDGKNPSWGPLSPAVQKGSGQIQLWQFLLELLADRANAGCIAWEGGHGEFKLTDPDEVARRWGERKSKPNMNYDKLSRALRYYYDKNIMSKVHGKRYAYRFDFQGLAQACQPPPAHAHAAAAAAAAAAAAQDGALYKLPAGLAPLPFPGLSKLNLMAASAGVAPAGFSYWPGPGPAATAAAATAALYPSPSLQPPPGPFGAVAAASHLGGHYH
# Procedure, shortened: as §1
# ETV5 = ETV5 (Homo sapiens, UniProt P41161 1-510); conditions: protein: recombinant; tags: N-terminal GST; dsDNA, one strand shown
# Procedure, shortened: as §1
# HSF1 = HSF1 (Homo sapiens, UniProt Q00613 1-529); conditions: protein: recombinant; tags: N-terminal GST; chain copies: 3; dsDNA, one strand shown
# Procedure, shortened: as §1
# SPIC = target: T8, SPIC (Homo sapiens, UniProt Q8N5J4 1-248); conditions: protein: recombinant; tags: N-terminal GST; dsDNA, one strand shown
# T8 sequence: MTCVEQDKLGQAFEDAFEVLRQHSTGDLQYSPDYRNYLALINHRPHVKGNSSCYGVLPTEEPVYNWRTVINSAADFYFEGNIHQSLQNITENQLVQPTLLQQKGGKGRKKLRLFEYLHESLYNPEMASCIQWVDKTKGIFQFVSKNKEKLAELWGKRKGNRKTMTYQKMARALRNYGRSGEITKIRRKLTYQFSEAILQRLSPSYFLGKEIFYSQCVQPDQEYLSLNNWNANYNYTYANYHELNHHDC
# Procedure, shortened: as §1
# ELF4 = ELF4 (Homo sapiens, UniProt Q99607 1-663); conditions: protein: recombinant; tags: N-terminal GST; dsDNA, one strand shown
# Procedure, shortened: as §1
# ELK4 = target: T9, ELK4 (Homo sapiens, UniProt P28324-2 1-405); conditions: protein: recombinant; tags: N-terminal GST; dsDNA, one strand shown
# T9 sequence: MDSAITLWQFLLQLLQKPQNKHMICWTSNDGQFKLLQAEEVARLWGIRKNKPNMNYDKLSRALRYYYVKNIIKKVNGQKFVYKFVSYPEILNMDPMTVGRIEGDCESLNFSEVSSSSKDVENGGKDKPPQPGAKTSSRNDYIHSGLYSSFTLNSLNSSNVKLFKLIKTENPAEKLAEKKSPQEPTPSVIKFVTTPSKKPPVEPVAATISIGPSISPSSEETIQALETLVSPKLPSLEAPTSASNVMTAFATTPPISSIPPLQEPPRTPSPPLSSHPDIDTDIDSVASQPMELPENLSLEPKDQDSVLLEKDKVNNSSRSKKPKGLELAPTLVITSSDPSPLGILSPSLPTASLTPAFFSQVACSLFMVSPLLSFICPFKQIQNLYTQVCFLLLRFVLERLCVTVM
# Procedure, shortened: as §1
# ETV2 = target: T10, ETV2 (Homo sapiens, UniProt O00321 1-342); conditions: protein: recombinant; tags: N-terminal GST; dsDNA, one strand shown
# T10 sequence: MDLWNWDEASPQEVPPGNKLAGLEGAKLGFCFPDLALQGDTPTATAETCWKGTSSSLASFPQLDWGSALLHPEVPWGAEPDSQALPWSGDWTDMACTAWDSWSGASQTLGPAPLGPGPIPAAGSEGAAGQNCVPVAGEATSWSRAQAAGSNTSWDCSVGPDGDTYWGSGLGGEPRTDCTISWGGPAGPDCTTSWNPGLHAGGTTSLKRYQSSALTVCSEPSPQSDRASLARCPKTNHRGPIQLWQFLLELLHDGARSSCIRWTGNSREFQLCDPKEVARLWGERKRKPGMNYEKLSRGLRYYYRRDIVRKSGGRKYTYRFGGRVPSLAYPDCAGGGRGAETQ
# Procedure, shortened: as §1
# ELF3 = target: T11, ELF3 (Homo sapiens, UniProt P78545 1-371); conditions: protein: recombinant; tags: N-terminal GST; dsDNA, one strand shown
# T11 sequence: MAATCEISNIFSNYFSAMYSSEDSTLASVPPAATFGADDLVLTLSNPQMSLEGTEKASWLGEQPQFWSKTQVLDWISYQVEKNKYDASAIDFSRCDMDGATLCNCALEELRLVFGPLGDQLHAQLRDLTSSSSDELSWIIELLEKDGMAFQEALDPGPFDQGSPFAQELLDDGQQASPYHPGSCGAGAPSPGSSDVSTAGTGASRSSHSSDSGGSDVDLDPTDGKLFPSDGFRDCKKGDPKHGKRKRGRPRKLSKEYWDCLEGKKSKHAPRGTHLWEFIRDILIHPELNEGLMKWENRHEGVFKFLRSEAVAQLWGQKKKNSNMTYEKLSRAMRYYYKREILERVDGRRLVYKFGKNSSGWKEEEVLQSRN
# Procedure, shortened: as §1
# CRX = CRX (Homo sapiens, UniProt O43186 1-299); conditions: protein: recombinant; tags: N-terminal GST; dsDNA, one strand shown
# Procedure, shortened: as §1
# ETV1 = ETV1 (Homo sapiens, UniProt P50549 1-477); conditions: protein: recombinant; tags: N-terminal GST; dsDNA, one strand shown
# Procedure, shortened: as §1
# ELF4, sequence (Q99607 whole entry): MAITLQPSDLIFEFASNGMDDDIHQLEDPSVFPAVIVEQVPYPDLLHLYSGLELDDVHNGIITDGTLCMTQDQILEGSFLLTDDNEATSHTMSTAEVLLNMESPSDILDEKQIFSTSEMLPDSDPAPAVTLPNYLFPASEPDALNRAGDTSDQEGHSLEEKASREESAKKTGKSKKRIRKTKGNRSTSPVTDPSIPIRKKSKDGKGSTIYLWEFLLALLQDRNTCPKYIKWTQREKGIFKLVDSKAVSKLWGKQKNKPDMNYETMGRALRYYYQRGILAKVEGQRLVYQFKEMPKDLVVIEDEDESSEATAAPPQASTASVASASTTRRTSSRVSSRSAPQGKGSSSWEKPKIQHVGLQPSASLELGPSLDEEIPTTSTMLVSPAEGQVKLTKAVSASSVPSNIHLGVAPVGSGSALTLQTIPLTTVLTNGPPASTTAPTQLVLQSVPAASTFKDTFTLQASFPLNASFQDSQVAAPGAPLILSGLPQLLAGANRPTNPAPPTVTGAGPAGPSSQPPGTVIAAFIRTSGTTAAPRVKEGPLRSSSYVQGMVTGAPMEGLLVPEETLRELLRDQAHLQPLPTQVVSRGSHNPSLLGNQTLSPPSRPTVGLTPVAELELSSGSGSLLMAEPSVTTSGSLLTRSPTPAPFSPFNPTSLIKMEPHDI
# ELF1, sequence (P32519 whole entry): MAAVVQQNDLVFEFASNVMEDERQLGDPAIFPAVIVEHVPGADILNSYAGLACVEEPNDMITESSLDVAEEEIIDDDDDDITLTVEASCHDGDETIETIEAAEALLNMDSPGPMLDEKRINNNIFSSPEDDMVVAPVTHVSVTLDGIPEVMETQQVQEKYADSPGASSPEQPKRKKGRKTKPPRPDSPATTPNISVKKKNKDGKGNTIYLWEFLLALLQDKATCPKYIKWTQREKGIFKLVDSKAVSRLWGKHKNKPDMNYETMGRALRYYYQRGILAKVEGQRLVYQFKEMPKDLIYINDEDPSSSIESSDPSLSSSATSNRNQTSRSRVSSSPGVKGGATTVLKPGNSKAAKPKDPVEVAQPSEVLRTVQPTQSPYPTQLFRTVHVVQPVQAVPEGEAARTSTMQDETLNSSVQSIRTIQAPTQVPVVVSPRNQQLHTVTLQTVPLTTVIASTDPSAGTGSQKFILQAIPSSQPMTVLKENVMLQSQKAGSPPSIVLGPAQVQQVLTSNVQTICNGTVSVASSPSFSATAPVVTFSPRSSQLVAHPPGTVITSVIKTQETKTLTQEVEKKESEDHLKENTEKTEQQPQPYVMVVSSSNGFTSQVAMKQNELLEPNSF
# HSF1, sequence (Q00613 whole entry): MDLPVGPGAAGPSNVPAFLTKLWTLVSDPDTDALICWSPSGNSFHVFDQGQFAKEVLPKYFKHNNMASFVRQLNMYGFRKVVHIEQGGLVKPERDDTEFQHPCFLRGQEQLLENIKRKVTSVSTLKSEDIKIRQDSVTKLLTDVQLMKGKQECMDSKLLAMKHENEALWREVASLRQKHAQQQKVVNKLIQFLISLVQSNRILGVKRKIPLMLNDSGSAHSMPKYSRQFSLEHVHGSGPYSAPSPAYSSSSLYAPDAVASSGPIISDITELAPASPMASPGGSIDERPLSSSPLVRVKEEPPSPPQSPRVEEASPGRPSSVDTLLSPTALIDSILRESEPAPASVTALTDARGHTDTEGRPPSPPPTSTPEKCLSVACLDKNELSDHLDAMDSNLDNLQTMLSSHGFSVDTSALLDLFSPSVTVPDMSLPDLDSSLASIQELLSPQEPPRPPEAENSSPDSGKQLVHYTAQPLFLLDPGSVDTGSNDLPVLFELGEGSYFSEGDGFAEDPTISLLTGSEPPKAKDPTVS
# CRX, sequence (O43186 whole entry): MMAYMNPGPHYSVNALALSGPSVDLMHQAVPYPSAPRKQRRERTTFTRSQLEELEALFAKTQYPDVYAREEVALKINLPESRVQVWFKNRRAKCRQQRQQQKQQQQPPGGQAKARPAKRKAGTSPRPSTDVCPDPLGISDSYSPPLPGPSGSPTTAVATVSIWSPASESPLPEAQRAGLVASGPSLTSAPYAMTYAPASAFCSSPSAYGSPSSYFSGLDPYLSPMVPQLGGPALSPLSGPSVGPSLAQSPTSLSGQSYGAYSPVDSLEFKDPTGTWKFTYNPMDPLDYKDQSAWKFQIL
# ETV1, sequence (P50549 whole entry): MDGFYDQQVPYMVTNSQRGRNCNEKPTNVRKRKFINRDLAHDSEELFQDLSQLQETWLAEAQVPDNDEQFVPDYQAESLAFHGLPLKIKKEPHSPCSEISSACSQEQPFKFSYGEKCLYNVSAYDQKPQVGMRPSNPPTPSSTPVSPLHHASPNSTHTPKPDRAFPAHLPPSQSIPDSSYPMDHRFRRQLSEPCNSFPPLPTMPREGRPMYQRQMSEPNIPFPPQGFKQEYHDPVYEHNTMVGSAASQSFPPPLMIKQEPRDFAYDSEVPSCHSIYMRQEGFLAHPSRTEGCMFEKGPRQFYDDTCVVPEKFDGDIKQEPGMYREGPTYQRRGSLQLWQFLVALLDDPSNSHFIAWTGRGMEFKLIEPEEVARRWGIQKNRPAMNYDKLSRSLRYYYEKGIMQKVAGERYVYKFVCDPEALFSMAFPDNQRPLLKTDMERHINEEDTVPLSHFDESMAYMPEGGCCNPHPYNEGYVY
# SPIB, sequence (Q01892 whole entry): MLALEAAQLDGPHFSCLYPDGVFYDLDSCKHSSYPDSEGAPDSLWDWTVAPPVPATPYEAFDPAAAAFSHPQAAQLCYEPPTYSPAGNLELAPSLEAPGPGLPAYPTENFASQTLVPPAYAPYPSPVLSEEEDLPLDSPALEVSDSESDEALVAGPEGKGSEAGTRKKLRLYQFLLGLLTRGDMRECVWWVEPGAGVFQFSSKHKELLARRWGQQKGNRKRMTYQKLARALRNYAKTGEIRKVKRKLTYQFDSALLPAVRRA
# ETV5, sequence (P41161 whole entry): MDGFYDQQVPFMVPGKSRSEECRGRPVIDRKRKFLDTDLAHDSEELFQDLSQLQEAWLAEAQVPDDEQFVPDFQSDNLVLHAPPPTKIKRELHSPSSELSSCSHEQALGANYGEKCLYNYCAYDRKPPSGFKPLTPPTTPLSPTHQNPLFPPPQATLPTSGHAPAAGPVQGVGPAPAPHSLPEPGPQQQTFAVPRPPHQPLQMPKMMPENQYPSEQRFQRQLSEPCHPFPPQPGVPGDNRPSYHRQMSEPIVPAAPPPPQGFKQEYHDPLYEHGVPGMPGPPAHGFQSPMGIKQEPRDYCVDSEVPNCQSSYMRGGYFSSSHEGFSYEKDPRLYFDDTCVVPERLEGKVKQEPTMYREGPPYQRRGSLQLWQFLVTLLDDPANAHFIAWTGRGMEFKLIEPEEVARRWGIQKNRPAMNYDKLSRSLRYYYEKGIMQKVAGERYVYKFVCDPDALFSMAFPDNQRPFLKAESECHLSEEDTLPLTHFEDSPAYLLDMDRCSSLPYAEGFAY
sequence,measurement,setting,value
GCTAAT,binding signal,FLI1,"1.14 fold enrichment (6-mer frequency, TF over GST control)"
same,binding signal,ELK1,"1.18 fold enrichment (6-mer frequency, TF over GST control)"
same,binding signal,GABPA,"1.17 fold enrichment (6-mer frequency, TF over GST control)"
same,binding signal,ERG,"1.13 fold enrichment (6-mer frequency, TF over GST control)"
same,binding signal,ELF1,"1.16 fold enrichment (6-mer frequency, TF over GST control)"
same,binding signal,EHF,"1.17 fold enrichment (6-mer frequency, TF over GST control)"
same,binding signal,SPI1,"1.13 fold enrichment (6-mer frequency, TF over GST control)"
same,binding signal,SPIB,"1.17 fold enrichment (6-mer frequency, TF over GST control)"
same,binding signal,ELK3,"1.2 fold enrichment (6-mer frequency, TF over GST control)"
same,binding signal,FEV,"1.18 fold enrichment (6-mer frequency, TF over GST control)"
same,binding signal,ETV5,"1.11 fold enrichment (6-mer frequency, TF over GST control)"
same,binding signal,HSF1,"1.72 fold enrichment (6-mer frequency, TF over GST control)"
same,binding signal,SPIC,"1.23 fold enrichment (6-mer frequency, TF over GST control)"
same,binding signal,ELF4,"1.27 fold enrichment (6-mer frequency, TF over GST control)"
same,binding signal,ELK4,"1.22 fold enrichment (6-mer frequency, TF over GST control)"
same,binding signal,ETV2,"1.24 fold enrichment (6-mer frequency, TF over GST control)"
same,binding signal,ELF3,"1.22 fold enrichment (6-mer frequency, TF over GST control)"
same,binding signal,CRX,"2.56 fold enrichment (6-mer frequency, TF over GST control)"
same,binding signal,ETV1,"1.14 fold enrichment (6-mer frequency, TF over GST control)"
